The list is not random: actives were taken first. Their share in the collection is about 1.8%.
Myeloid diff 2: compounds promoting myeloid differentiation. 1% of 360,000 active. calls only at 10 µM. ER-HoxA9 myeloid progenitors, lysozyme-GFP differentiation, flow cytometry. AID 624256;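 active = normalized GFP-positive differentiation at or above the plate's own cutoff, the solvent-only control mean plus 3 SD; inconclusive = no clear call, values can overlap the other calls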;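 note: cells exposed to compound for four days before flow analysis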
Granule exo inh: lytic granule exocytosis inhibition; TALL-104 LAMP-1 surface exposure, flow cytometry; cells stimulated with thapsigargin and PMA; inhibition, % at 10 µM; 0.66% of 360,000 active; AID 651702;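 active = inhibition above about 55%, limit read from the data; inconclusive = no clear call, values can overlap the other calls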
NPR1 activator: GC-A (human) enzyme activation; activation, % at 10 µM; P16066; AID 1671463; HEK293 GC-A cells, cGMP TR-FRET, EC30 ANP; 0% at EC30 ANP, 100% saturating ANP; 0.14% of 370,000 active; in the data active = activation above about 40%
Target sequence (P16066 whole entry, looked up): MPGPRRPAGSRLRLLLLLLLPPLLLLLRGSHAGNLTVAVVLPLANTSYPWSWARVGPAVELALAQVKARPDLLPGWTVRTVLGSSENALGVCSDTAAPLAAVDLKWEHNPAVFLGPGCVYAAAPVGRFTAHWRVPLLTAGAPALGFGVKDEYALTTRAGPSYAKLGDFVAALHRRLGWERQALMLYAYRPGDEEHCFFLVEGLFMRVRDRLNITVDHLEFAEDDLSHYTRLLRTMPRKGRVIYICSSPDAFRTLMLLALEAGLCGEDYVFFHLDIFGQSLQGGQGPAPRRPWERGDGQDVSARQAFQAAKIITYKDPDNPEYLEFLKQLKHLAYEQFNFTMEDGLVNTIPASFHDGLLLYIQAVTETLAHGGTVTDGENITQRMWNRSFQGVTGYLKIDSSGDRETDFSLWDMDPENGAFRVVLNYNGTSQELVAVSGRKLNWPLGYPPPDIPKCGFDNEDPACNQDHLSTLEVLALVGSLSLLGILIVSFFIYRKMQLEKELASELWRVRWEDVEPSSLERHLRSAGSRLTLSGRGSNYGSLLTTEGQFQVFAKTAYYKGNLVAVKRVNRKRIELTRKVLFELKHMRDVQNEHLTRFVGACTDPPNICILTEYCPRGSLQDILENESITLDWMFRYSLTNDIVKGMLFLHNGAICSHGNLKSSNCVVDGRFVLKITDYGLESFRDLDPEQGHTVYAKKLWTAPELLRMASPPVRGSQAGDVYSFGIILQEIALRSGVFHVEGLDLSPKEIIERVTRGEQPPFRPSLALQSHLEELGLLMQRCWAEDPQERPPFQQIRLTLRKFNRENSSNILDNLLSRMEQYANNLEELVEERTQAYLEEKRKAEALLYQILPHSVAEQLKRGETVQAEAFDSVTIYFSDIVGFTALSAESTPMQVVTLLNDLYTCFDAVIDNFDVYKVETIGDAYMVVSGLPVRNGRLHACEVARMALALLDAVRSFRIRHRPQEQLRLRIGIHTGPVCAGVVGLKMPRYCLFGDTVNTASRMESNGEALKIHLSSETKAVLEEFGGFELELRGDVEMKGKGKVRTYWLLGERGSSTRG
GC-B act: GC-B (human) receptor activation; P20594; HEK293-GC-B cells, CNP EC30, cGMP TR-FRET; 0% at EC30 CNP, 100% saturating CNP; activation, % at 10 µM; 0.11% of 370,000 active; AID 1920062;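 active = activation at 10 µM reaching about 35% in either raw or pattern-adjusted values, limit read from the data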
Starred values were filed as active, the others as inactive; i = inactive; ? = inconclusive; / = no result shown; + = active, no number.

SMILES	Myeloid diff 2	Granule exo inh	NPR1 activator	GC-B act
NC(N)=N/N=C(\N=Nc1ccccc1)c1ccc(Cl)cc1	?	56*	-14	-9
O=C1C(NC(=O)N2c3ccccc3C=Cc3ccccc32)CCCCN1Cc1ccc(Cl)cc1 (centres undefined)	/	/	-20	-10
COc1ccc(-c2noc(CCC(=O)Nc3cccc(C(=O)NC4CC4)c3)n2)cc1OC	i	-6	-2	8
CCCCNC(=S)N(C)/N=C/c1ccc(OCC(=O)Nc2c(C)cc(C)cc2C)c(OC)c1	i	3	6	15
CCCCOc1ccc(/C=c2\sc3ncnn3c2=O)cc1	i	3	67*	-5
COc1ccc(Cn2c(NC(=O)c3ccccc3)nc(Cc3ccccc3)c2-c2ccccc2)c(OC)c1	/	/	-10	-4
CC(C)(O)C#Cc1ccc(C(=O)N2CCCC(CNS(=O)(=O)c3cccs3)C2)o1 (centres undefined)	+	8	0	4
Cc1ccc(/C=N\NC(=O)CN2CCN(S(=O)(=O)c3ccc(Br)cc3)CC2)s1	/	/	-1	0
CCOC(=O)CN1C(=O)C(=O)N(Cc2c(C)cc(C)cc2C)C1=O	+	19	4	7
COc1ccc2c(Cl)c(C(=O)N/N=C3\CCCC(=O)C3)sc2c1	+	-1	2	2
CCN(CC)c1ccc(NC(=O)CSc2nnc(-c3ccc(Cl)cc3)n2Cc2ccco2)cc1	/	/	-4	1
CCOC(=O)c1c(-c2ccccc2)csc1NC(=O)c1cc(-c2ccccc2OC)on1	i	-2	5	0
O=c1c2c([N+](=O)[O-])cc([N+](=O)[O-])cc2sn1-c1ccc(Br)cc1	i	92*	/	/
CCCC1CCC2(CC1)CCC2OC(=S)Nc1cccc(I)c1 (centres undefined)	/	/	0	6
CCCOc1ccc(CNC(=O)c2ccc3c(c2)N(CC)CCS3)cc1	+	4	-4	1
CC1CCCCC1NC(=O)CCCn1c(=S)[nH]c2ccsc2c1=O (centres undefined)	i	0	-2	-1
O=C(CO)C(O)C(O)C(O)CO (centres undefined)	+	-1	1	-1
CCOC(=O)c1csc(NC(=O)C2CCCN(S(=O)(=O)c3ccccc3)C2)n1 (centres undefined)	/	/	3	-7
O=C(Nc1ccc(Cl)c(Cl)c1)c1cccc2c1-c1ccccc1C2=O	/	/	-1	-1
CC1(C)N=C(N)NC(Nc2cccc(Br)c2)=N1	i	-3	2	4
CCOc1ccc(NS(=O)(=O)c2cc(C(=O)N3CCCC3)ccc2Cl)cc1	i	-8	-5	0
O=[N+]([O-])c1c(Nc2ccccn2)cc(Cl)c2nonc12	?	97*	50*	43*
Cc1cccn2c(=O)c(/C=C(\C#N)C(=O)NC3CCS(=O)(=O)C3)c(Oc3ccc(F)cc3)nc12 (centres undefined)	i	74*	7	3
CCN(CC)C(=O)CSc1nnc2nnc3cc(OC)ccc3n12	+	-7	-2	-4
Cc1cc(C(=O)N2CCCC(CO)(Cc3ccc(F)cc3F)C2)nn1C (centres undefined)	+	8	-2	-2
SMILES	Myeloid diff 2	Granule exo inh	NPR1 activator	GC-B act
COc1ccc(Br)cc1/C=N/NC(=O)c1ccc(COc2ccc3c(c2)CCC3)o1	+	0	-4	0
Cc1cc(N2CCN(C)CC2)ccc1NC(=O)c1ccc(-c2ccc(Cl)cc2)o1	+	43	5	9
COc1cc2c(cc1OC)-c1nc3ccccc3c(=O)n1C(C)(C)C2	+	1	-2	2
CC(=O)c1cccc(OCC(=O)N2CCN(c3ccc(C(F)(F)F)cn3)CC2)c1	i	2	1	-4
COC(=O)C1CN(CC(C)C)CCS(=O)(=O)N1Cc1ccc(Cl)cc1 (centres undefined)	/	/	-2	-2
COc1ccc(S[C@]2(C(=O)N3CCN(c4ncccn4)CC3)CC(=O)N[C@@H]2c2ccc(OC)cc2)cc1	/	/	3	3
CN(Cc1cn(Cc2ccccc2)nn1)S(=O)(=O)c1ccccc1Br	/	/	1	1
Cc1nc(SCc2c(F)cccc2Cl)c2c(=O)n(C)c(=O)n(C)c2n1	+	0	12	8
CCOC(=O)c1ccc(NC(=O)CCNC(=O)c2ccc([N+](=O)[O-])cc2)cc1	i	-12	-4	-2
CCOc1ccc(C2NC(=O)C(C#N)=C(S)N2c2cccc(C)c2)cc1OC (centres undefined)	i	69*	13	5
NC(=O)CC(NC(=O)c1cccc(Br)c1)c1ccc(N2CCN(c3ccccn3)CC2)c([N+](=O)[O-])c1 (centres undefined)	i	-8	-4	-4
C[C@H](CO)N1C[C@H](C)[C@@H](CN(C)S(=O)(=O)c2ccc(-n3cccn3)cc2)OCc2cnnn2CCCC1=O	i	-2	-1	1
COc1ccccc1C(=O)NC1CCCCN(Cc2ccc(C)cc2)C1=O (centres undefined)	/	/	-2	2
COc1ccc(S(=O)(=O)N2CCCCC2)cc1NC(=O)C1CC1(Cl)Cl (centres undefined)	i	-7	1	2
COc1ccc(C(=O)NC2CCCCCC2)cc1S(=O)(=O)N1CCCC1	i	-1	4	2
O=C(CN1C(=O)S/C(=C\c2ccccc2)C1=O)NNC(=O)c1ccccc1O	i	-3	5	0
Cc1cccc(NC(=O)[C@@H]2CC(=O)O[C@@H]2c2ccccc2)c1C	/	/	3	-1
O=C(CCN1CCC(c2ccccc2)C1)c1cccs1 (centres undefined)	i	13	52*	0
O=C1CCSc2c1ccc1ccccc21	+	-9	1	-1
CC1=C(C(=O)N(C(C)C)C(C)C)CC(CC(=O)NC(c2ccccc2)c2ccccc2)C(=O)N1Cc1ccc(C(C)(C)C)cc1 (centres undefined)	+	0	3	4
Cc1cccc(C(=O)N2CCC(=O)N(C(COCc3cccc(C(F)(F)F)c3)Cc3ccccc3)CC2)c1 (centres undefined)	+	-8	-5	-7
COc1ccc(C(=O)c2no[n+]([O-])c2C(=O)c2ccc(OC)cc2)cc1	?	103*	6	2
O=C(CN1CCN(S(=O)(=O)c2ccc(F)cc2)CC1)Nc1ccc(F)cc1F	+	-2	0	1
Cc1ccccc1-c1ccc2c(c1)[C@@H]1C[C@H](N(C)C(=O)c3ccco3)[C@H]([C@H](C)O)CN1CC2	/	/	3	9
CC(OC(=O)C1CC1)C(=O)Nc1ccc([N+](=O)[O-])cc1Cl (centres undefined)	+	0	0	5
SMILES	Myeloid diff 2	Granule exo inh	NPR1 activator	GC-B act
N#CCC[C@@H]1CC[C@]2(CCCN(Cc3ccc(Br)cc3)C2)O1	/	/	-5	-1
COc1cc(/C=N/NC(=S)NC(C)C)ccc1OCC(=O)Nc1c(C)cc(C)cc1C	i	-12	34	44*
CC(=O)c1c(C)[nH]c(C(=O)OCC(=O)NCc2ccc3c(c2)OCO3)c1C	+	1	-2	-2
COc1ccc(C(=O)c2sc3nc(-c4ccccc4)ccc3c2N)cc1	+	4	/	/
CCOC(=O)/C(C#N)=C\c1ccc(OC)c(OC)c1	i	-3	-1	-9
O=C(OC1CCOC1=O)C1CCN(S(=O)(=O)c2ccc(Cl)c(C(F)(F)F)c2)CC1 (centres undefined)	i	15	-2	51*
Cc1ccccc1CN1[C@@H](C)[C@H](c2ccccc2)Oc2cccc(N3CCCC(C)C3)c2S1(=O)=O (some centres undefined)	/	/	0	-1
